Measurements reported in PubChem BioAssay (NCI).
This is part of a sample that, as a whole, favours compounds with a hit. Of some 83,000 tested, about 20% had one in any assay.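 Results are percent growth after 48 hours of single-concentration exposure. 100 means growth as in untreated cells, lower positive values show inhibition; negative values down to -100 show cell death.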 The source made the active and inactive calls. How the source made its calls: active means growth percent below 10; inactive means the rest.

Tests used:
Assay in all cases: NCI-60 one-dose screen, 48 h (100 = growth as untreated, 0 = no growth, -100 = all killed)
Conditions in all cases: 10 µM unless noted
[1] = system: HT29 colon
[2] = system: SNB-75 CNS
[3] = system: SNB-19 CNS
[4] = system: U251 CNS
[5] = system: SK-MEL-5 melanoma
[6] = system: UACC-62 melanoma
[7] = system: LOX IMVI melanoma
[8] = system: SK-MEL-28 melanoma
[9] = system: SK-MEL-2 melanoma

Measured: growth

O=c1c(O)cccn1CCCNCCCN(CCCn1cccc(O)c1=O)CCCn1cccc(O)c1=O
inactive: [1] 111% | [2] 104% | [3] 99.8% | [4] 93.8% | [5] 105% | [6] 100% | [7] 83.8% | [8] 116% | [9] 122%

COC(=O)[C@]1(CCSC)N[C@H](c2cn(-c3ccccc3)nc2C)[C@@H]2C(=O)N(c3ccc(C)cc3)C(=O)[C@@H]21
inactive: [1] 99.7% | [2] 93.3% | [3] 97.8% | [4] 95.7% | [5] 115% | [6] 102% | [7] 97.9% | [8] 109% | [9] 101%

[O-]/[N+](=C\C=C\c1ccccc1)c1ccccc1
inactive: [1] 102% | [2] 91.8% | [3] 96.8% | [4] 98.8% | [5] 102% | [6] 93.8% | [7] 96.8% | [8] 110% | [9] 100%

CCCCSc1cc(C)nc(N)n1
inactive: [1] 103% | [2] 81% | [3] 99.4% | [4] 93.8% | [5] 101% | [6] 93.9% | [7] 92% | [8] 113% | [9] 93.4%

O=C(N1CCC(CN=c2cc3n(-c4ccc(Cl)cc4)c4ccccc4nc-3cc2Nc2ccc(Cl)cc2)CC1)N1CC1
active: [1] -97.9% | [2] -60.6% | [3] -67.7% | [4] -62.5% | [5] -97.6% | [6] -77.5% | [7] -67.5% | [8] -90.8% | [9] -80.8%

Cc1ccc(C(C)C)cc1NC(=O)Nc1ccc([N+](=O)[O-])cc1
active: [7] 5.39% | [9] -2.75%
inactive: [1] 12.4% | [2] 40.9% | [3] 20.1% | [4] 15.4% | [5] 16.7% | [6] 11.7% | [8] 22.4%

CCOC(=O)c1c(C)nc(C)c(C(=O)OCC)c1-c1cccnc1
inactive: [1] 96.5% | [2] 81.7% | [3] 96.1% | [4] 94.1% | [5] 97.5% | [6] 105% | [7] 96.1% | [8] 119% | [9] 110%

CCCc1cc(=O)n2c(C(=O)Nc3ccccc3OC)c(C(=O)Nc3ccc(F)cc3)sc2n1
inactive: [1] 38.2% [30 µM] | [2] 12.8% [30 µM] | [3] 26.7% [30 µM] | [4] 14.7% [30 µM] | [5] 45.4% [30 µM] | [6] 66.6% [30 µM] | [7] 44.5% [30 µM] | [8] 68.5% [30 µM] | [9] 91.6% [30 µM]

COc1ccc(Nc2ccnc(NCCCNc3ccnc4cc(Cl)ccc34)n2)cc1
active: [1] -56.6% | [2] -75.5% | [3] 7.11% | [4] -84.3% | [5] -98% | [6] -91.2% | [7] -80.4% | [8] -93.6% | [9] -86.4%

CC1=NN(c2ccccc2Cl)C(=O)/C1=C\c1cn(S(=O)(=O)c2ccc(C)cc2)c2ccccc12
inactive: [1] 122% | [2] 89.3% | [3] 114% | [4] 103% | [5] 106% | [6] 86.5% | [7] 97.4% | [8] 125% | [9] 114%

ClC1=C(Cl)C(=C2C(Cl)=C(Cl)C(Cl)=C2Cl)C(Cl)=C1Cl
inactive: [1] 96.2% | [2] 94.4% | [3] 105% | [4] 103% | [5] 103% | [6] 99.3% | [7] 97.9% | [8] 111% | [9] 95.8%

O=C1C(Cl)=C(N=Nc2c(Cl)c(O)c3ccccc3c2O)C(=O)c2ccccc21
inactive: [1] 76.3% | [2] 85.8% | [3] 66.3% | [4] 53.3% | [5] 53.1% | [7] 43% | [8] 67.3% | [9] 98.5%
active: [6] 5.34%

COc1ccc(-c2nc3sccn3c2-c2ccnc(S(C)(=O)=O)n2)cc1
inactive: [1] 89% | [2] 61.1% | [3] 64.2% | [4] 94.4% | [5] 98.9% | [6] 77.1% | [7] 68.8% | [8] 43.7% | [9] 100%

COc1ccc2[nH]c(-c3ccccc3)cc2c1
inactive: [1] 102% | [2] 88% | [3] 93.4% | [4] 107% | [5] 97% | [6] 84.7% | [7] 105% | [8] 110% | [9] 101%

O=C(c1nn(-c2ccc(Cl)cc2)cc1O)n1nc(C(F)(F)F)cc1-c1ccccc1
inactive: [1] 37.8% | [2] 55.4% | [3] 51.2% | [4] 46.8% | [5] 59% | [6] 44.2% | [7] 32.8% | [8] 53% | [9] 67.9%

NC(=O)c1ccccc1NC(=O)c1ccccc1Cl
inactive: [1] 118% | [2] 92.8% | [3] 98.4% | [4] 106% | [5] 106% | [6] 97.4% | [7] 106% | [8] 112% | [9] 129%

COc1cc(NC(=O)c2cc3ccccc3cc2O)c(OC)cc1Cl
inactive: [1] 64.8% | [2] 40.9% | [3] 16% | [4] 13.1% | [6] 24% | [8] 43.6%
active: [5] -41.9% | [7] 3.45% | [9] -17.2%

Cc1nc2c(O)cccc2cc1CO
inactive: [1] 99.8% | [2] 78.2% | [3] 104% | [4] 109% | [5] 98.5% | [6] 94.6% | [7] 106% | [8] 139% | [9] 122%

O=C1CC(C(F)(F)F)=NN1C(=O)c1nn(-c2ccc(Cl)cc2)cc1O
inactive: [1] 110% | [2] 74.6% | [3] 87.7% | [4] 64.9% | [5] 88.4% | [6] 96.4% | [7] 62.6% | [8] 115% | [9] 96.9%

C/C(=N/N=C(N)N)c1ccc(N)cc1
inactive: [1] 103% | [2] 102% | [3] 96.3% | [4] 99.3% | [5] 107% | [6] 105% | [7] 96.6% | [8] 110% | [9] 154%

CCOC(=O)/C=C(/C)Sc1cc(O)c2ccccc2c1O
active: [2] -83% | [3] -14.7% | [5] -99.1% | [7] -36.1% | [8] -53.9%
inactive: [1] 79.7% | [4] 20% | [6] 36.3% | [9] 27.8%

CCN(CC)CCCCNc1c2ccccc2[n+](C)c2c1[nH]c1ccccc12
active: [1] 0.443% | [2] -49.8% | [3] -22.7% | [4] 0.218% | [5] -69.9% | [6] -69.6% | [7] -5.07% | [8] -90.4% | [9] -90.7%

O=c1ccn(C2OC(CO)C(O)C2F)c(=O)[nH]1 (configuration not stated)
inactive: [1] 104% | [2] 93% | [3] 101% | [4] 113% | [5] 107% | [6] 92.4% | [7] 106% | [8] 116% | [9] 119%

Cc1ccc([N+](=O)[O-])cc1NC(=O)Nc1cccc(F)c1
inactive: [1] 79.8% | [2] 90.2% | [3] 64.1% | [4] 64.3% | [5] 60.5% | [6] 71.8% | [7] 82.4% | [8] 108% | [9] 86%

O=C(C=C=Nc1ccccc1)C(=O)N=C=Cc1ccccc1
inactive: [1] 52.1% | [2] 75.8% | [3] 92.3% | [4] 83.7% | [5] 74.3% | [6] 67% | [8] 68.2% | [9] 49.2%
active: [7] -47.5%

CCC(C)CC(C)C(=O)c1c(O)ccn(OC)c1=O (configuration not stated)
inactive: [1] 124% | [2] 88% | [3] 78% | [4] 60.6% | [5] 84% | [6] 92.3% | [7] 32.4% | [8] 77.6% | [9] 102%

Cc1cc(N2CCOCC2)nc(N2CCOCC2)n1
inactive: [1] 103% | [2] 94.4% | [3] 99.7% | [4] 102% | [5] 102% | [6] 99% | [7] 104% | [8] 113% | [9] 90.6%

O=C(NCCc1ccccc1)C1CCC(=O)N1Cc1ccc(Br)cc1 (configuration not stated)
inactive: [1] 85.6% | [2] 100% | [3] 96.7% | [4] 96.7% | [5] 101% | [6] 95.4% | [7] 97.8% | [8] 99.7% | [9] 96.1%
